{"source": "PubChem BioAssay AID651917", "about": "(Southern Research Specialized Biocontainment Screening …, 2012)", "note": "Results with a measured potency or affinity are listed apart. Calls of active or inactive are those of the source. No rule for the calls is given here."}
{"assay": "VEEV TC-83 cytopathic effect inhibitors, confirmation, cell-based, TC-83 strain, set 8 (AID 651917)", "details": "VEEV TC-83 infected cells; series mostly up to 25 µM; inhibition: at the top concentration"}
{"smiles": "O=c1nc(Nc2ccccc2OCc2ccccc2)sc2ncccc12", "inhibition": "6.97% (inactive)"}
{"smiles": "CCN1CCN(Cc2nc3ccc([N+](=O)[O-])cc3c(=O)n2Cc2ccccc2)CC1", "inhibition": "-2% [at 50 µM] (inactive)"}
{"smiles": "Cc1cccc(C)c1Nc1nc(=O)c2cccnc2s1", "inhibition": "-1.13% (inactive)"}
{"smiles": "O=c1nc(Nc2ccc(F)cc2)sc2ncccc12", "inhibition": "-1.5% (inactive)"}
{"smiles": "O=c1nc(N2CCN(Cc3ccccc3)CC2)sc2ncccc12", "inhibition": "-2.53% (inactive)"}
{"smiles": "CCN1CCN(Cc2nc3ncccc3c(=O)n2-c2ccccc2)CC1", "inhibition": "-1.77% (inactive)"}
{"smiles": "O=C1CN(Cc2nc3ccc([N+](=O)[O-])cc3c(=O)n2-c2ccccc2F)CCN1", "inhibition": "-1.4% [at 50 µM] (inactive)"}
{"smiles": "CCN1CCN(c2nc3ccc([N+](=O)[O-])cc3c(=O)n2-c2ccccc2)CC1", "inhibition": "4.2% (inactive)"}
{"smiles": "CCN1CCN(Cc2nc3ccc(-c4nn[nH]n4)cc3c(=O)n2-c2ccccc2)CC1", "inhibition": "-1.1% [at 50 µM] (inactive)"}
{"smiles": "CN(C)c1ccc(-n2c(CN3CCNCC3)nc3ccc([N+](=O)[O-])cc3c2=O)cc1", "inhibition": "46.6% (inactive)"}
{"smiles": "COc1ccc(Nc2nc(=O)c3cccnc3s2)cc1", "inhibition": "-2.13% [at 50 µM] (inactive)"}
{"smiles": "CCN1CCN(CC2Nc3ccc([N+](=O)[O-])cc3C(=O)N2c2ccccc2F)CC1", "note": "(stereo not drawn)", "inhibition": "7.2% (inactive)"}
{"smiles": "CCN1CCN(Cc2nc3ccc([N+](=O)[O-])cc3c(=O)n2C)CC1", "inhibition": "2.33% [at 50 µM] (inactive)"}
{"smiles": "CCN1CCN(Cc2nc3c([N+](=O)[O-])cccc3c(=O)n2-c2ccccc2)CC1", "inhibition": "-3.57% (inactive)"}
{"smiles": "CCN1CCN(Cc2nc3ccc(S(=O)(=O)O)cc3c(=O)n2-c2ccccc2)CC1", "inhibition": "-0.9% (inactive)"}
{"smiles": "CCN(CC)c1nc(=O)c2cccnc2s1", "inhibition": "-1.73% [at 50 µM] (inactive)"}
{"smiles": "O=c1nc(Nc2ccc(CCc3ccccc3)cc2)sc2ncccc12", "inhibition": "-2.33% [at 50 µM] (inactive)"}
{"smiles": "O=c1nc(Nc2ccc(OCc3ccccc3)cc2)sc2ncc([N+](=O)[O-])cc12", "inhibition": "-1.13% (inactive)"}
{"smiles": "O=c1nc(NC2CCNCC2)sc2ncccc12", "inhibition": "-6.83% (inactive)"}
{"smiles": "CCN1CCN(Cc2nc3ccc(-c4cccnc4)cc3c(=O)n2-c2ccccc2)CC1", "inhibition": "7.6% (inactive)"}
{"smiles": "COc1ccccc1-n1c(CN2CCNCC2)nc2ccc([N+](=O)[O-])cc2c1=O", "inhibition": "5.2% (inactive)"}
{"smiles": "CN(C)c1cccc(-n2c(CN3CCNCC3)nc3ccc([N+](=O)[O-])cc3c2=O)c1", "inhibition": "2.5% (inactive)"}
{"smiles": "CCN1CCN(Cc2nc3ccc(C(=O)O)cc3c(=O)n2-c2ccccc2)CC1", "inhibition": "-5.4% (inactive)"}
